From PubChem BioAssay (Tox21) come the findings set out here.

Active and inactive are the calls of the source. Calls come from the whole dose curve; as a rule, active = well fitted curve in the direction sought with a large enough effect in the repeat runs; inconclusive = weak or mixed curves; inactive = flat fitted curve, though single readings scatter.
% is set by controls: 0 for no effect and ±100 for the full control effect.

This experiment in a line: qHTS assay to test for compound auto fluorescence at 590 nm (red) in HEK293 cells (AID 720679). The conditions noted are these: red autofluorescence 540/590 nm; series mostly up to 91.3 µM. From the text:
National Center for Advancing Translational Sciences [NCATS]
NIH Chemical Genomics Center [NCGC]
U.S. Environmental Protection Agency [EPA]
National Institutes of Environmental Health Sciences [NIEHS]
National Toxicology Program [NTP]
U.S. Food and Drug Administration [FDA]
Compound auto fluorescence often interferes with screening of the compound library against various biological targets and signaling pathways. Some of these compounds may have fluorophoric properties. Such properties may interfere with the assay outputs resulting in false positives and/or negatives. To decrease such complications and ensure the compound activities are relevant in terms of biological response, the Tox21 10K compound library was screened for auto fluorescence.
From the fluorophores used as reporter signals in our screening assays, the auto fluorescence equivalencies of compounds against three fluorophores have been evaluated: Triamterene, Fluorescein and Rose Bengal sodium for blue, green and red fluorescence, respectively. The fluorescence intensities were measured using Excitation/Emission wavelengths at 405/460nm, 485/535nm and 540/590nm for blue, green and red labels, respectively. This assay includes the red fluorescence data.
Tox21 Assay Protocol Summary:
2,000 HEK293 cells in 5 uL of culture medium containing 10% dialyzed FBS per well were dispensed into black wall/clear bottom 1536-well plates using a Multidrop Combi Dispenser (Thermo Scientific). The assay plates were incubated for 4-5 hr at 37C to allow cell attachment to the well bottom, followed by the transfer of 23 nL compound or DMSO vehicle by a pintool work station (Kalypsys, San Diego, CA). After the assay plates were incubated overnight at 37C and 5% CO2, fluorescence intensities in the assay plates were measured by an Envision (PerkinElmer, Shelton, CT) plate reader using three labels for measuring blue, green and red fluorescence at […] 460, 535 and 590nm respectively.
For orientation: In qHTS, concentration-response curves come from the screen itself.
Take `C[Si]1(C)O[Si](C)(C)O[Si](C)(C)O1`: the molecule was classed as inactive. With `CC#N`, the molecule was called inactive. Still for that read-out and setting: for `CN1CCCN=C1/C=C/c1cccs1` the value was “inactive”. On the same count and under the same terms, the entry for `Fc1ccccc1[C@@H](F)COC1CCC(Nc2ncnc3[nH]ncc23)CC1` (stereo not given in full) is “inactive”. Same read-out and setting: for `CCCc1c(OCCCOc2ccc(OCC(=O)O)cc2)ccc(C(C)=O)c1O` the value was “inactive”. Regarding `O=C1NCCN1`, the call was inactive. The same measure, in the same setting: for `CCCCOC(=O)CCS` the value was “inactive”. On the same count and under the same terms, for `CCC(Cc1ccccc1)(C(=O)c1ccc(N2CCOCC2)cc1)N(C)C` (stereo not given) the value was “inactive”. Turning to `CC(=O)OCC(=O)[C@@]12OC(C)(C)O[C@@H]1C[C@H]1[C@@H]3C[C@H](F)C4=CC(=O)C=C[C@]4(C)[C@@]3(F)[C@@H](O)C[C@@]12C`, the fluorescence, % of fluorescent control was 0.156% [at 18.6 µM] (inactive). In the case of `CC1=C(C=O)C(C)(C)CCC1`, the call was inactive. Still for that read-out and setting: for `CC1CC(O)CC(C)(C)C1` (stereo not given) the value was “inactive”; for `COc1cc2c(cc1OC)-c1cc(=Nc3c(C)cc(C)cc3C)n(C)c(=O)n1CC2`, “inactive”. The same measure, in the same setting: for `CCCCC(CC)C(=O)OCCOCCOCCOCCOC(=O)C(CC)CCCC` (stereo not given) the value was “inactive”. Still for that read-out and setting: for `Cc1ccc(/C=N/n2c(-c3ccccc3)csc2=S)cc1` the value was “inactive”. As to `CC1(C)C2=CCCC(C)(C)[C@]23CC[C@H]1C3`, the call was inactive. The same measure, in the same setting: the entry for `CCC(C)(C)C1CCC(O)CC1` (stereo not given) is “inactive”; for `C[C@]12CCC(=O)C=C1C=C[C@@H]1[C@@H]2CC[C@@]2(C)[C@H]1CC[C@@]21CCC(=O)O1` it is “inactive”.

In the case of `O=C(OCCOCCO)c1ccccc1Nc1cccc(C(F)(F)F)c1`, the fluorescence, % of fluorescent control is 0.0507% [at 18.6 µM] (inactive). Still for that read-out and setting: the figure for `CCCCC1C(=O)N(c2ccccc2)N(c2ccc(O)cc2)C1=O` (stereo not given) is -0.0017% [at 18.6 µM] (inactive).

On to `CCCCCCCCSCCO`, for which the outcome was inactive. Same read-out and setting: for `CCc1nn(CCCN2CCN(c3cccc(Cl)c3)CC2)c(=O)n1CCOc1ccccc1` the value was “inactive”; for `CCCCCCCCCCCC[N+](C)(C)CCCS(=O)(=O)[O-]`, “inactive”; for `CCN(Cc1cccc(S(=O)(=O)O)c1)c1ccc(C(=C2C=CC(=[N+](CC)Cc3cccc(S(=O)(=O)[O-])c3)C=C2)c2ccccc2)cc1`, “inactive”. Same read-out and setting: the entry for `CC(=O)Oc1ccc(C(=C2CCCCC2)c2ccc(OC(C)=O)cc2)cc1` is “inactive”. Consider `Cc1cc(O)c(C(C)C)cc1Cl`, for which the call was inactive. The same measure, in the same setting: for `Nc1ccc(C(=O)OCCCOC(=O)c2ccc(N)cc2)cc1` the value was “inactive”; for `CCCCC(=O)O[C@]1(C(=O)CO)[C@@H](C)C[C@H]2[C@@H]3CCC4=CC(=O)C=C[C@]4(C)[C@@]3(F)[C@@H](O)C[C@@]21C`, “inactive”.

As for `O=C(CCCCCCCCC#CI)Oc1ccccc1`, the molecule was called inactive. Still for that read-out and setting: the entry for `c1ccc(COCc2ccccc2)cc1` is “inactive”; for `CC(C)CCCCCOC(=O)CCCCC(=O)OCCCCCC(C)C` it is “inactive”. Still for that read-out and setting: the entry for `CCOC(=O)[C@@H](C)Oc1ccc(Oc2nc3ccc(Cl)cc3o2)cc1` is “inactive”; for `O=[N+]([O-])c1cccc(S(=O)(=O)NCCNS(=O)(=O)c2cccc([N+](=O)[O-])c2)c1` it is “inactive”. Same read-out and setting: the entry for `COC(OC)(C(=O)c1ccccc1)c1ccccc1` is “inactive”; for `COC(=O)CC(=O)C(C)(C)C` it is “inactive”. Take `Cc1nc2ccccc2s1`: the outcome was inactive. Turning to `CC[C@H](NC(=O)c1cc(F)ccc1NS(=O)(=O)c1cccc2cccnc12)c1ccccc1`, the call was inactive. Still for that read-out and setting: the entry for `CC(Cl)C(Cl)Cl` (stereo not given) is “inactive”.

For `O=C(C(=O)c1ccccc1)c1ccccc1`, the call was inactive.

Regarding `CC(C)CCCC(=O)O`, the molecule was called inactive. The same measure, in the same setting: for `C[C@@H]1C[C@H]2[C@@H]3CCC4=CC(=O)C=C[C@]4(C)[C@@]3(F)[C@@H](O)C[C@]2(C)[C@H]1C(=O)CO` the value was “inactive”.
